Results published in article PMC5540273 (PLoS ONE, 2017).

How the values were obtained:
Conditions in all cases: concentration: 1 μM, replicates: in singlicate; n = 1
IRAK4 = system: IRAK4
ITK = system: ITK
[1] = system: JAK1(JH1domain-catalytic)
[2] = system: JAK1(JH2domain-pseudokinase)
[3] = system: JAK2(JH1domain-catalytic)
[4] = system: JAK3(JH1domain-catalytic)
JNK1 = system: T1, JNK1
T1 construct: gene MAPK8

JNK2 = system: T2, JNK2
T2 construct: gene MAPK9

JNK3 = system: T3, JNK3
T3 construct: gene MAPK10

KIT-autoinhibited = system: KIT-autoinhibited
KIT = system: KIT
LATS1 = system: LATS1
LATS2 = system: LATS2
LCK = system: LCK
LIMK1 = system: LIMK1
LIMK2 = system: LIMK2
LKB1 = system: T4, LKB1
T4 construct: gene STK11

LOK = system: T5, LOK
T5 construct: gene STK10

LRRK2 = system: LRRK2
LTK = system: LTK
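Also: KINOMEscan kinase panel screen.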

| SMILES | %Inh (IRAK4) [%] | %Inh (ITK) [%] | %Inh [1] [%] | %Inh [2] [%] | %Inh [3] [%] | %Inh [4] [%] | %Inh (JNK1) [%] | %Inh (JNK2) [%] | %Inh (JNK3) [%] | %Inh (KIT-autoinhibited) [%] | %Inh (KIT) [%] | %Inh (LATS1) [%] | %Inh (LATS2) [%] | %Inh (LCK) [%] | %Inh (LIMK1) [%] | %Inh (LIMK2) [%] | %Inh (LKB1) [%] | %Inh (LOK) [%] | %Inh (LRRK2) [%] | %Inh (LTK) [%] |
| --- | --- | --- | --- | --- | --- | --- | --- | --- | --- | --- | --- | --- | --- | --- | --- | --- | --- | --- | --- | --- |
| CN(C)CCN(C)C(=O)c1cc(-c2ccncc2)c(-c2ccc(Cl)c(O)c2)o1.Cl.Cl [SB-710397] | 43 | 13 | 18 | 0 | 49 | 0 | 27 | 29 | 35 | 0 | 0 | 3 | 0 | 34 | 0 | 0 | 0 | 72 | 0 | 11 |
| Cc1c(Cn2ccn3c(=O)cc(N4CCOCC4)nc23)cccc1C(F)(F)F [GSK2289044] | 0 | 5 | 83 | 0 | 0 | 0 | 3 | 6 | 3 | 0 | 10 | 0 | 13 | 7 | 0 | 0 | 10 | 0 | 0 | 0 |
| CC1=C(C(=O)Nc2cc3cn[nH]c3cc2F)C(c2ccc(C(F)(F)F)cc2)CC(=O)N1 (centres unmarked) [GSK429286] | 17 | 13 | 40 | 0 | 62 | 29 | 21 | 25 | 15 | 0 | 9 | 0 | 39 | 22 | 0 | 0 | 0 | 0 | 12 | 0 |
| CC(=O)Nc1nc2cnc(Nc3cc(NC(=O)c4cccc(CCC#N)c4)ccc3C)nc2s1 | 15 | 3 | 3 | 9 | 22 | 0 | 0 | 0 | 0 | 11 | 99.7 | 21 | 29 | 27 | 0 | 0 | 0 | 0 | 0 | 0 |
| Fc1cc(Cl)ccc1Nc1ccnc2cc(-c3ccc(CN4CCCCC4)o3)ccc12 [GW560116] | 0 | 2 | 11 | 0 | 24 | 0 | 0 | 1 | 0 | 0 | 61 | 3 | 0 | 35 | 0 | 0 | 0 | 0 | 0 | 8 |
| COc1ccc(CNC(=O)NC2CCN(c3ccnc(Nc4cc(OC)c(OC)c(OC)c4)n3)C2)cc1 (centres unmarked) [GSK1379748] | 0 | 7 | 0 | 0 | 87 | 0 | 0 | 0 | 0 | 0 | 57 | 0 | 11 | 7 | 0 | 0 | 12 | 0 | 0 | 64 |
| Nc1nc(-c2nccs2)c(-c2ccnc3ccccc23)s1 [GW693542] | 16 | 6 | 17 | 0 | 10 | 0 | 20 | 22 | 1 | 0 | 0 | 22 | 0 | 13 | 6 | 0 | 0 | 0 | 19 | 4 |
| Cc1cc(N2Cc3ccccc3C2)nc(Nc2ccc(S(=O)(=O)N3CCOCC3)cc2)n1.Cl [GSK1669917] | 0 | 0 | 11 | 0 | 0 | 0 | 3 | 13 | 1 | 3 | 0 | 29 | 10 | 4 | 0 | 16 | 12 | 0 | 0 | 0 |
| Cc1ccc(-c2cc(-c3c[nH]nc3-c3ccccn3)ccn2)cc1 [GW684088] | 0 | 0 | 12 | 1 | 0 | 0 | 29 | 36 | 53 | 2 | 23 | 0 | 6 | 7 | 0 | 17 | 12 | 0 | 0 | 0 |
| Cc1cc(-c2ccc3c(c2)CC[C@@H](N[C@@H](C)c2ccccc2)C3)cnc1N.Cl [GW412617] | 71 | 18 | 12 | 46 | 34 | 0 | 36 | 3 | 4 | 0 | 60 | 0 | 0 | 34 | 0 | 0 | 0 | 0 | 33 | 0 |
